Screening data: PubChem, several laboratories
Compounds with a hit are over-represented: about 3.6% of the library has one in this group of screens.
PTEN del growth = PTEN-deleted cell growth suppression. 1.2% of 140,000 active. HCT116 PTEN-null viability, CellTiter-Glo, 60 h; stronger effect = lower value. AID 827. viability, % at 10 µM;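 active = viability at or below a set limit, 4 SD under the median of all tested compounds, cut at about 3.7% in these data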;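 also: PTEN knockout HCT116 line with beta catenin targeted HCT116 as companion control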
hDAT+cocaine = modulates human dopamine transporter uptake under cocaine; Q01959; LLC-PK1 hDAT cells, [14C]-dopamine uptake with cocaine IC80; actives deviate in either direction; B-score at 10 µM; 1.3% of 110,000 active; AID 449768;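 active = Z score or B-score, a plate-position-corrected score, falls beyond the plate's 99.7% confidence bounds, in either direction; inactive = both scores lie inside the 99.7% bounds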;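 also: scored against the spread of the other compound wells on the same plate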
Target sequence (Q01959 whole entry, looked up): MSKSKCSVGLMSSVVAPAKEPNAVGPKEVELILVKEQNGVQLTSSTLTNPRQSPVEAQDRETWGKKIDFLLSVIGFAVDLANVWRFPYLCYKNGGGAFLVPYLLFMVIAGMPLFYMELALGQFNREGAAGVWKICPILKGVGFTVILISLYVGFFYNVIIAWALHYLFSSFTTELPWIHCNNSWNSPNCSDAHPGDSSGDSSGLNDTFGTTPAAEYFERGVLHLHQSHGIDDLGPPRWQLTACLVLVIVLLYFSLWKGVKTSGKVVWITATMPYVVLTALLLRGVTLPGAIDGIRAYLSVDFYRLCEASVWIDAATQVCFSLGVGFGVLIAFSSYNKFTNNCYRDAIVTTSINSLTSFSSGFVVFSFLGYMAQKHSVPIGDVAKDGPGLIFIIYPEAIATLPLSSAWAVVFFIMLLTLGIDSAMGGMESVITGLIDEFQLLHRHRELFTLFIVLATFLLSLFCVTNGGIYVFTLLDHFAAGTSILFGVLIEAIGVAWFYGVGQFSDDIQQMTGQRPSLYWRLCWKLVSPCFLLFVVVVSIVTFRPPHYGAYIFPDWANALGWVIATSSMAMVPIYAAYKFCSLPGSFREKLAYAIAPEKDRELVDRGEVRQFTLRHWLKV
WT yeast gro inh = growth inhibition of WT yeast, mitochondrial fusion screen. inhibition, % at 10 µM. 2.1% of 190,000 active. mitochondrial fusion phenotypic screen, WT strain; in the data active = inhibition above about 58%; tested in S. cerevisiae
bCat KO growth = beta-catenin-lacking colon tumor cell growth suppression. HCT116 beta-catenin knockout viability, CellTiter-Glo, 60 h; stronger effect = lower value. AID 818. 1.5% of 140,000 active. viability, % at 10 µM;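 active = viability at or under a set limit, the compound median less 4 SD, cut at about 6% in these data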;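 also: 0% = Hyamine 1622 control at 20 µM and 100% = untreated cell control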
* marks the source's active call; other numbers are inactive results.

O=C(Cc1ccc(Cl)cc1)Nc1ccc(C(=O)N2CCOCC2)cc1 was read as WT yeast gro inh -27.8.
For COc1ccc(/C=C2\CCCC3C2=NN(C(=O)c2scnc2C)C3c2ccc(OC)c(OC)c2)cc1OC (centres undefined) the results were PTEN del growth 45.1, hDAT+cocaine -0.532, WT yeast gro inh 10.8 and bCat KO growth 52.3.
`N#Cc1c(N)nc2c(c1-c1ccc3c(c1)OCO3)CCc1ccccc1-2` gave PTEN del growth 59.5, WT yeast gro inh 62.1* and bCat KO growth 57.3.
`CCN(CC)S(=O)(=O)c1ccc(NC(=O)Nc2cccc(C(F)(F)F)c2)cc1` gave PTEN del growth 1.8*, hDAT+cocaine 1.12, WT yeast gro inh -18.7 and bCat KO growth 1.4*.
`COCCn1c(N)c(C(=O)Nc2sc3c(c2C(=O)OC)CCCC3)c2nc3ccccc3nc21` gave PTEN del growth 4.4, hDAT+cocaine -0.33, WT yeast gro inh 25.9 and bCat KO growth 4.0*.
Screening O=C(CSC1=NC2(CCCCCC2)N=C1c1ccccc1)Nc1ccc2c(c1)OCCO2 returned PTEN del growth 59.0, WT yeast gro inh 58.5* and bCat KO growth 83.3.
For O=S(=O)(NCC1CCCO1)c1ccc(S(=O)(=O)N(Cc2ccc(F)cc2)C2CCCCC2)cc1 (centres undefined) the results were hDAT+cocaine -0.0878.
O=S(=O)(NCCSCc1ccc(Cl)cc1Cl)c1ccc2c(c1)OCCO2 was read as PTEN del growth 73.8, hDAT+cocaine 0.425, WT yeast gro inh 72.5* and bCat KO growth 53.6.
`NNC(=O)Nc1cccc(C(F)(F)F)c1` gave WT yeast gro inh -0.5.
For N#C/C(=C\C=C\c1ccccc1[N+](=O)[O-])C(=O)NC1CCCCC1 the results were WT yeast gro inh 6.3.
`O=C1C=C(NCc2ccccc2)c2ccccc2C1=O` gave WT yeast gro inh 11.4.
Cc1nc(N2CCN(c3ccccc3)CC2)c2c3c(sc2n1)CCC3 was read as WT yeast gro inh 74.2*.
CCCCOCCCn1c(-c2ccco2)nc2nc3ccccc3nc21 was read as PTEN del growth 86.3, hDAT+cocaine 3.45*, WT yeast gro inh 8.2 and bCat KO growth 88.4.
`COC(=O)COC(=O)c1ccccc1NC(=O)c1ccccc1` gave PTEN del growth 101.1, WT yeast gro inh 70.6* and bCat KO growth 94.7.
Screening O=C(c1ccc(S(=O)(=O)NCC2CCCO2)cc1)N1CCN(c2cccc(Cl)c2)CC1 (centres undefined) returned WT yeast gro inh 4.9.
`Cn1c(=O)c2c(ncn2CC(=O)N/N=C/C(Br)=C/c2ccccc2)n(C)c1=O` gave PTEN del growth 2.6*, WT yeast gro inh 14.2 and bCat KO growth 2.4*.
Cn1c(SCc2ccc([N+](=O)[O-])cc2)nc2c(c1=O)SCC2 was read as WT yeast gro inh -4.1.
`COc1ccc(C(=O)c2coc3ccc(O)c(CN4CCCC4)c23)cc1` gave PTEN del growth 68.5, hDAT+cocaine -0.0884, WT yeast gro inh -3.9 and bCat KO growth 73.2.
For OCC[C@@H]1C[C@H](O)[C@@H](O)[C@]2(CCCO2)O1 the results were hDAT+cocaine -0.00487.
COc1ccc(/C=C/C(=O)C(C(N)=O)=C2SCCS2)cc1 was read as PTEN del growth 59.3, WT yeast gro inh -8.1 and bCat KO growth 49.5.
For Cc1nn(C)cc1C(C(=O)NC1CCCCC1)N(CCc1ccccc1)C(=O)c1cnccn1 (centres undefined) the results were WT yeast gro inh 6.3.
Screening CCCCC(O)(CCN1CCOCC1)c1ccc(Cl)cc1 (centres undefined) returned PTEN del growth 74.9, hDAT+cocaine -1.81, WT yeast gro inh -0.5 and bCat KO growth 72.7.
For NC1=NC[C@H](Cc2ccc(O)cc2)N1CCCCC1CCCCC1 the results were hDAT+cocaine -4.05*.
Screening Cc1nn(-c2ccccc2)c(Cl)c1/C=C1\SC(=S)NC1=O returned PTEN del growth 97.1, hDAT+cocaine -4.41*, WT yeast gro inh 49.8 and bCat KO growth 101.7.
Screening Cn1c(NC(=O)c2ccco2)cc(=O)n(C)c1=O returned PTEN del growth 111.4, hDAT+cocaine 7.87*, WT yeast gro inh -21.5 and bCat KO growth 105.8.
`COc1ccc(N2C(=O)CC(NNc3ncc(Cl)cc3Cl)C2=O)cc1` (centres undefined) gave WT yeast gro inh 1.6.
For Cc1cc[n+](C2=C([O-])c3ccccc3C(=O)/C2=N\S(=O)(=O)c2cccs2)cc1C the results were PTEN del growth 1.8*, WT yeast gro inh 15.2 and bCat KO growth 1.6*.
For N=C1C(c2ccccc2)=C(O)CN1c1cccc2ccccc12 the results were WT yeast gro inh -5.5.
For O=C(Nc1cc(SCC(O)CO)cc([N+](=O)[O-])c1)c1ccc(-n2cnnn2)cc1 (centres undefined) the results were WT yeast gro inh 12.8.
For CNC1=C(N(C(C)=O)c2ccc(Br)cc2)C(=O)c2ccccc2C1=O the results were PTEN del growth 1.4*, WT yeast gro inh -5.0 and bCat KO growth 1.3*.
Screening c1ccc(-c2nnn(C34CC5CC(CC(C5)C3)C4)n2)cc1 returned PTEN del growth 70.2, hDAT+cocaine 1.43, WT yeast gro inh 80.9* and bCat KO growth 72.5.
Cc1cc(C)c2c(N)c3cccc(C)c3nc2n1 was read as PTEN del growth 2.5*, WT yeast gro inh 11.7 and bCat KO growth 2.5*.
O=C(C1CC1c1ccccc1)N1CCN(c2cccc(Cl)c2)CC1 (centres undefined) was read as PTEN del growth 99.7, hDAT+cocaine 1.97, WT yeast gro inh 76.7* and bCat KO growth 100.6.
COc1cc(-c2nnc(SCc3ccccc3Cl)o2)cc(OC)c1OC was read as PTEN del growth 94.0, WT yeast gro inh 55.9 and bCat KO growth 92.3.
`Cc1ccc(-n2nnnc2-c2cnc(-c3cccnc3)nc2C(F)(F)F)cc1` gave PTEN del growth 61.4, hDAT+cocaine 1.69, WT yeast gro inh 18.2 and bCat KO growth 66.6.
For CC(C)c1ccccc1NC(=S)NCc1ccccc1F the results were PTEN del growth 101.0, WT yeast gro inh -6.1 and bCat KO growth 90.3.
Screening N#Cc1ccc(C(c2nnnn2Cc2ccccc2)N2CCCC2)cc1 (centres undefined) returned PTEN del growth 100.1, hDAT+cocaine -9.27*, WT yeast gro inh 10.0 and bCat KO growth 86.0.
CC1=Nc2ccccc2/C1=C/c1nc(-c2ccc(C)s2)oc1O was read as WT yeast gro inh 11.0.
CCCc1cc(-c2nc(-c3ccc(Br)cc3)cs2)ccn1 was read as PTEN del growth 76.6, WT yeast gro inh 68.7* and bCat KO growth 68.9.
Cn1c(=O)c2c(ncn2CC(=O)N/N=C/C=C/c2ccccc2)n(C)c1=O was read as PTEN del growth 82.7, WT yeast gro inh -9.4 and bCat KO growth 85.0.
